The values below come from PubChem BioAssay AID463173 (ICCB-Longwood Screening Facility, Harvard Medical School, 2010).

SMILES strings stand for the structures. Among all 52,000 compounds or so, about 4,300 (8.3%) were called active. Only a selection was taken, and actives are over-represented in it overall. Values without a mark were called inactive. Rule as the data show it: active = survival mostly below about 52% (no sharp cut-off); inactive = mostly above about 56%.

This assay deals with DeltatarO mutant. Put plainly: S. aureus survival, RN4220 and DeltatarO strains – OD600, teichoic acid synthesis inhibitors, primary screen (AID 463173). The note with it: S. aureus RN4220 wild type/DeltatarO growth, OD600, 18 h, hits give low values, screened at 18.75 µg/mL (by protocol).
As to `Cc1nn(-c2ccc(N3CCCC3)nn2)c(C)c1CCC(=O)Nc1ccc(F)c(Cl)c1`, the survival was 68%. The figure for `CSCCC(NS(=O)(=O)c1cccs1)C(=O)Nc1ccc(C)c(Cl)c1` (stereo not drawn) is 74%; for `CCc1ccc(S(=O)(=O)NCc2cccn2Cc2cccc(C)c2)cc1` it is 79%; for `O=C(Nc1c2c(nn1-c1ccc(Cl)cc1)CS(=O)(=O)C2)c1cccc(F)c1` it is 55%.

Turning to `Cc1ccc2sc(-c3ccc(N)cc3)nc2c1`, the survival is 12% (active). The figure for `CCCSc1nc2sc3c(c2c(=O)n1-c1ccc(C)c(Cl)c1)CCN(C(C)=O)C3` is 81%; for `CCOC(=O)c1c(NC(=O)C2c3ccccc3Oc3ccccc32)sc(C)c1CC` it is 24% (active); for `CCCOc1ccc(C(=O)NCC2OCCc3ccccc32)cc1` (stereo not drawn) it is 49%. With `CCOc1ccc(CNC(=O)CSc2nnc(C)c3c(C)n(-c4ccccc4)nc23)cc1` the figure was 82%; with `O=c1cc(-c2ccccc2)n2c(SCc3cccc([N+](=O)[O-])c3)nnc2[nH]1`, 69%. With `Cc1cccc(Cn2c(SCc3ccc(C(=O)NCc4ccccc4F)cc3)nc3cccnc32)c1` the figure was 98%.

In the case of `CCOC(=O)c1cc2occc2n1C(C)C(=O)OCC` (stereo not drawn), the survival is 80%. With `CCOC(=O)c1ccc(NC(=O)C2CCCN(c3ccc(Sc4ccc(C)cc4)nn3)C2)cc1` (stereo not drawn) the figure was 43%; with `COc1ccccc1Cn1ccn(Cc2ccc(C)cc2)c(=O)c1=O`, 112%; with `Cc1cccc(N2CCN(C(=O)C3CCCN(C(=O)c4cc5sccc5n4C)C3)CC2)c1C` (stereo not drawn), 53% (active). With `O=C(N/N=C/c1ccc(OC(=O)c2ccco2)cc1)c1ccccn1` the figure was 92%; with `CCSc1nnc(C2CCCN(C(=O)NCc3ccccc3)C2)n1C` (stereo not drawn), 84%. On to `COc1ccc(C2=C(Nc3ccc(C)cc3C)c3ccccc3C2=O)cc1`, for which the survival was 71%. For `CCc1ccc(OCC(=O)Nc2cc3oc4ccccc4c3cc2OC)cc1`, the survival was 47% (active). On to `Cc1cccc(CSc2ncccc2C(=O)O)c1`, for which the survival was 47% (active). Take `CCC1CN(C(=O)N2CCC(C(=O)NCc3ccc(N(C)C)cc3)CC2)c2ccccc2O1` (stereo not drawn): the survival is 73%. Turning to `Cc1ccc(-n2ncc3c(NCc4ccccc4)ncnc32)cc1Cl`, the survival is -4% (active). For the compound `O=C(c1cc(-c2ccccc2)on1)N1CCCCC1`, the survival is 95%. With `CC(=O)Nc1ccc(S(=O)(=O)NCCc2csc3nc(-c4ccc(Cl)cc4)nn23)cc1` the figure was 70%; with `Cc1c(-c2cccc(NC(=O)C(C)(C)C)c2)nc2ncccn12`, 79%. As to `Cc1ccc(CSCCNC(=O)CN(c2cccc(C)c2C)S(=O)(=O)c2ccccc2)cc1`, the survival is 52%. In the case of `CCOC(=O)c1ccc(NC(=O)Nc2cccc(OCc3cc(=O)n4ccc(C)cc4n3)c2)cc1`, the survival was 68%.

Turning to `O=C(Cc1ccccc1)Nc1sc2c(c1C(=O)Nc1ccc(Cl)cc1)CCCC2`, the survival was 47%. With `N#C/C(=C/c1cccs1)C(N)=S` the figure was 99%.

On to `CCOc1ccc(C2CC(c3c(O)n(C4CCCCC4)c(=O)[nH]c3=O)=Nc3ccccc3S2)cc1` (stereo not drawn), for which the survival is 47%.

With `Cc1nn(-c2ccccc2)c(-n2cccc2)c1C(=O)NCCc1ccc(Cl)cc1`, the survival is 4% (active). With `C=CCN1C(=O)C2(C(C#N)=C(N)Oc3n[nH]c(COC)c32)c2ccccc21` (stereo not drawn) the figure was 109%; with `CCOc1cc2c(cc1OCC)C(CC(=O)O)N(C(=O)Nc1ccc(Br)c(C)c1)CC2` (stereo not drawn), 81%.

As for `COCCNC(=O)C(=O)NCC(c1cccnc1)N1CCN(c2ccccc2OC)CC1` (stereo not drawn), the survival is 64%.

For `CCc1nnc(NC(=O)c2nc(SCc3cccc(C)c3)ncc2Cl)s1`, the survival was 5% (active). `O=C(C1CCC(Cn2c(=O)c3sccc3n(Cc3cccc(F)c3)c2=O)CC1)N1CCCCC1` (stereo not drawn): the survival was 92%.

As for `Cc1cc2ncn(CCC(=O)Nc3ccccc3F)c2cc1C`, the survival was 103%. The figure for `CCCOC(=O)c1c(C)oc2c1cc(NS(=O)(=O)c1ccc(OCC)cc1)c1ccccc12` is 56% (active); for `Cc1oc2c(cc(NS(=O)(=O)c3ccc(C(C)C)cc3)c3ccccc32)c1C(=O)O` it is 42% (active). The figure for `Cc1ccc2oc(C(=O)Nc3c(C(=O)Nc4ccccc4)oc4ccccc34)cc(=O)c2c1` is 73%; for `COc1ccc(Cn2ccc3nc(C)c(C(=O)Nc4ccc(OC(F)(F)F)cc4)cc3c2=O)cc1` it is 92%; for `COc1ccc(-n2c3c(cc(-c4nc(-c5ccc(C)cc5)cs4)c2=O)C(=O)CC(C)(C)C3)cc1` it is 54%.

Consider `Cc1nc2ccc(S(=O)(=O)NC(C(=O)NCc3ccccc3Cl)C(C)C)cc2s1` (stereo not drawn), for which the survival was 102%. The figure for `O=C(CSc1nc2c([nH]c3ccccc32)c(=O)n1-c1ccc(F)cc1)NC1CCCCC1` is 83%; for `O=C(Cc1ccccc1)Nc1sc2c(c1C(=O)Nc1ccc(Br)cc1)CCCC2` it is 57% (active); for `N#Cc1ccc(NC(=O)CNCC2CCCCC2)cc1` it is 100%. For `CN(C)C(=O)CSc1ccc(-c2ccc(F)cc2)nn1`, the survival was 92%.

On to `Cc1ccccc1-c1nn2c(=O)cc(CN3CCN(C(=O)c4ccc(C(C)(C)C)cc4)CC3)nc2s1`, for which the survival was 97%. With `CCC(O)c1nc2ccccc2n1Cc1cccc(Cl)c1` (stereo not drawn) the figure was 83%; with `COc1cc2ccccc2cc1C(=O)Nc1cc(-c2nc3ccccc3o2)ccc1C`, 111%; with `CCC1CCCCN1C(=O)CSc1nc(-c2ccc(OC)c(OC)c2)cc(C(F)(F)F)n1` (stereo not drawn), -3% (active). With `COc1ccc(Cl)cc1C(=O)Nc1ccc2nc(Nc3cccc(Cl)c3)cc(C)c2c1` the figure was 93%. With `CCOc1ccc(Nc2nc(Nc3ccc(OCC)cc3)nc(N3CCOCC3)n2)cc1` the figure was 44% (active).

On to `O=C1CC(c2nnc(Cc3c(F)cccc3Cl)o2)CN1c1ccccc1` (stereo not drawn), for which the survival was 129%.

Take `COC(=O)c1c(NC(=O)CS(=O)(=O)c2ccc(C)cc2)sc2c1CCCCC2`: the survival was 76%. As to `CC(C)(C)OC(=O)N1CCC(c2nnc(SCc3cccc(Cl)c3)o2)CC1`, the survival is 1% (active). With `Cc1oc2ncnc(N3CCCCC3)c2c1C(=O)N1CCN(c2cccc(C(F)(F)F)c2)CC1` the figure was 66%; with `O=C(CCS(=O)(=O)c1cc(Br)cc2c1N(C(=O)C1CC1)CC2)N1CCN(c2cccc(C(F)(F)F)c2)CC1`, 59%; with `Cc1cc(OCC(=O)Nc2ccc3c(c2)OCCO3)cc(C)c1Cl`, 77%.

As to `CSc1ncc(C(=O)NCc2ccc(C)cc2)c(-c2ccccc2)n1`, the survival was 0% (active). With `COc1ccccc1C(=O)N(Cc1ccco1)Cc1ccccc1F` the figure was 60%. With `COc1ccc(C(C)=O)cc1CSc1nc(Nc2ccc(F)c(F)c2)c2ccccc2n1` the figure was 25% (active); with `CC1=C(C(=O)Nc2cc(C)ccc2C)C2(CCCCCC2)OC1=O`, 89%. In the case of `Cc1nnc(NC(=O)C(C)N2CCCC2)s1` (stereo not drawn), the survival is 97%. The figure for `Cc1ccc(-n2nc(CO)c(C(=O)NCC(c3ccccc3)c3ccccc3)n2)cc1` is 90%. The figure for `COc1ccc(-c2cc(C(F)(F)F)nc(NCCc3ccccc3)n2)cc1` is 1% (active); for `O=C(C1COc2cc(S(=O)(=O)Nc3ccc(Cl)cc3)ccc2O1)N1CCCC1` (stereo not drawn) it is 71%. With `CC1CCN(S(=O)(=O)c2ccc3c(c2)oc(=O)n3CC(=O)NCc2ccc(F)cc2)CC1`, the survival is 111%. In the case of `Cc1ccc(Cn2c(CCCNC(=O)c3ccco3)nc3ccccc32)cc1`, the survival is 77%. With `CCOc1ccccc1Nc1sc(C(=O)c2ccccc2)c(N)c1C(=O)NCCc1ccccc1` the figure was 99%. With `Cc1cc(C)cc(NC(=O)Cn2c(=O)n(C(C)C)c(=O)c3oc4ccccc4c32)c1` the figure was 48%. As for `CCOC(=O)c1c(NC(=O)C2c3ccccc3Oc3ccccc32)sc2c1CCC(CC)C2` (stereo not drawn), the survival was 52%. For the compound `Cc1cc(C)cc(NC(=O)C2CCCN2S(=O)(=O)c2ccc3c(c2)CCCC(=O)N3)c1` (stereo not drawn), the survival was 83%.

For `O=c1c2sc3ccccc3c2n(Cc2ccc(F)cc2)c(=O)n1Cc1ccco1`, the survival is 79%. With `Cc1cccc(-c2nc3scc(CCNS(=O)(=O)c4ccc5c(c4)OCCO5)n3n2)c1` the figure was 85%; with `COc1ccccc1C1CC(=O)N(c2cccc(C(F)(F)F)c2)C2=C1C(=O)OC2` (stereo not drawn), 56%; with `Cc1cccc(NC(=O)CSc2nc(-c3ccco3)cc(C(F)(F)F)n2)c1C`, 69%. As to `CC1=C(c2ccc(C(C)C)cc2)S(=O)(=O)N=C1N1CCC(C(=O)NCc2ccc(C)o2)CC1`, the survival was 67%. The figure for `C#CCn1c(=NC(=O)c2ccc3c(c2)OCCO3)sc2cc(OC)c(OC)cc21` is 102%; for `CCCCC(=O)N1c2ccccc2C(C)(c2ccccc2)CC1(C)C` (stereo not drawn) it is -3% (active); for `Fc1ccc(CN2CCc3nc(N4CCN(c5ccccc5F)CC4)ncc3C2)c(F)c1` it is 77%. The figure for `CCCN(CCC)CC(O)Cn1cc(/C=C/C(=O)c2ccc(OCC)cc2)c2ccccc21` (stereo not drawn) is 11% (active). The figure for `COC(=O)c1ccccc1NC(=O)c1ccc2c(c1)CCN2S(C)(=O)=O` is 94%. Take `CCCNC(=O)N1CCN(S(=O)(=O)c2ccc3c(ccn3C)c2)CC1`: the survival is 83%. With `CCN(Cc1ccccc1)C(=O)c1cc2ccc3cccnc3c2[nH]1` the figure was 49%; with `O=C(O)c1ccc2nc(-c3cc4cc(Cl)ccc4oc3=O)[nH]c2c1`, 69%. The figure for `CC(=O)N1CCc2cc(Br)cc(S(=O)(=O)NCCc3cccc(C)c3)c21` is 75%; for `O=C(NCc1ccc2c(c1)CCN2C(=O)c1ccc(Cl)cc1)c1cccc(F)c1` it is 61%.
